Marburg entry inh = inhibitors of Marburg virus binding or cell entry. Marburg virus pseudotyped entry inhibition, cell reporter. Potency, µM (highest dose often 37.8 µM), inactives show at the top dose activity change, negative = inhibition, hits mostly inhibitors. hit rate 1.8% among 300,000. AID 540276; calls by dose curve; tested in HEK293 cells
Vaccinia Venus = vaccinia inhibition (Venus reporter); AID 720580; hit rate 0.46% among 330,000; Vaccinia virus Venus reporter expression, fluorescence; Potency, µM (titrated, usually from 36.5 µM), for inactives: at the top dose activity change, negative = inhibition, usual class: inhibitors; calls by dose curve; tested in A549 cells; also: nearly all actives have a fitted effect of over 30% in size
FMDV antiviral = antivirals against foot and mouth disease virus; FMDV antiviral cell-based qHTS; Potency, µM (doses to about 57.9 µM), for inactives: top-dose activity change, negative = inhibition, hits mostly inhibitors; hit rate 1.2% among 410,000; calls by dose curve; tested in HEK293T cells; also: read-out not given here; nearly all actives have a fitted effect of over 45% in size
Vaccinia mCherry = vaccinia inhibition (mCherry reporter); Vaccinia virus mCherry reporter infection, fluorescence; Potency, µM (doses to about 36.5 µM), for inactives: at the highest dose activity change, negative = inhibition, hits mostly inhibitors; hit rate 0.63% among 310,000; AID 720579; calls by dose curve; tested in A549 cells; also: nearly all actives have a fitted effect of over 35% in size
LASV entry inh = Lassa virus entry inhibition; Lassa virus pseudotype entry inhibition, cell reporter; Potency, µM (titrated, usually from 37.9 µM), for the others: at the highest dose activity change, negative = inhibition, usual class: inhibitors; hit rate 1.2% among 300,000; calls by dose curve; tested in HEK293 cells; also: nearly all actives have a fitted effect of over 50% in size
Numbers without * were called inactive; i = inactive; ? = inconclusive; . = no result given; [ ] = another dose, or the depositor's remark. Hits are enriched below; roughly 3.2% of the tested compounds scored in any of these assays. % is scaled to controls: 0 for no effect and ±100 for the full control effect; potency is read from the fitted curve at half-maximal effect.

SMILES	Marburg entry inh	Vaccinia Venus	FMDV antiviral	Vaccinia mCherry	LASV entry inh
CCN(CC)C(=O)[C@H]1C[C@H](CC(=O)NCc2cccc(C(F)(F)F)c2)C(=O)N2CCc3c([nH]c4cc(-c5ccco5)ccc34)[C@]12C	.	11µM*	?	11µM*	.
CC(C)NC[C@H](O)COc1cccc2[nH]ccc12	?	-8%	-8%	-11%	13%
Cc1nc2ccccc2c(=O)n1/N=C/c1ccc(O)cc1O	-6%[46.1 µM]	-11%	-18%	?	29%[46.1 µM]
CN(C)c1ccc(CCc2ccnc3ccccc23)cc1	.	-17%	.	10%	.
S=C(NN=Cc1ccccn1)N(Cc1ccccn1)Cc1ccccn1	1.3µM*	?	-15%	5.6µM*	?
O=C(Nc1scc(-c2ccc(Br)cc2)c1C(=O)O)c1ccccc1F	3.2µM*	-22%	12%	-11%	?
CC(=O)c1cccc(NC(=O)c2cc(-c3ccc(Cl)s3)nc3ccccc23)c1	-3%[46.1 µM]	-5%	-7%	-11%	-12%[46.1 µM]
Cc1ccc(C(=O)COC(=O)c2cc(=O)[nH]c3ccccc23)cc1C	?	-6%	14%	i	?
C/C(=N/NC(=O)CN1CCN(S(=O)(=O)c2ccc(C)cc2)CC1)c1ccco1	.	-9%	-3%	-16%	.
COC(=O)C(C(C)=O)[C@@H](NC(=O)NCc1ccccc1)c1ccccc1 (stereo not given in full)	25%[14.2 µM]	.	.	.	.
Oc1ccc(/C=N/Nc2nccnc2Cl)c(O)c1	?	?	9%	2.5µM*	?
Cc1ccc(/C=C2\SC(=S)N(CCCC(=O)NNC(=O)c3ccccc3O)C2=O)cc1	.	.	8.9µM*	.	.
CCOC(=O)N(C)c1ccc(C(O)(C(=O)OC)C(F)(F)F)cc1 (stereo not given)	11%	-13%	-19%	.	-19%
Cc1ccc(/C=C2\C(=O)NC(=O)N(Cc3ccccc3Cl)C2=O)o1	.	.	32µM*	.	.
COc1ccc(/C=C/C=N/NC(=O)COc2ccc(OC)cc2)cc1	0%	-18%	28%	i	0.79µM*
NC(=O)C1CCN(C(=O)c2ccc(NC(=O)c3nsc4ccccc34)cc2)CC1	.	-7%	?	-4%	?
COc1ccc(C=CC(=O)c2c(OC)cc(OC)c(OC)c2O)cc1	?	?	18µM*	?	-25%
O=S1(=O)CCOC[C@H](c2ccccc2)N1Cc1ccc(Cl)cc1Cl	.	-20%	.	i	.
CC(=O)c1c(C)[nH]c(C(=O)CN(C)CC(=O)Nc2ccccc2Cl)c1C	?	-10%	?	-14%	?
Brc1ccc(-c2csc3ncnc(-n4nnc5ccccc54)c23)cc1	13µM*	-23%	?	-11%	?
Cc1nc(N2CCCCC2)sc1C(=O)c1ccc(SCCO)c([N+](=O)[O-])c1	?	-23%	32µM*	?	?
C=CC(=O)Nc1ccc(N(C)c2ccnc(Nc3ccc(N4CCN(C)CC4)cc3)n2)cc1	.	7.9µM*	0%	6.3µM*	.
Cc1cccc(CSC(Nc2ccc(F)cc2)=C(C#N)C#N)c1	2.9µM*	?	?	?	?
CC(NCCN(C)C)C(=O)C12CC3CC(CC(C3)C1)C2 (stereo not given)	.	.	-4%	.	.
CCC(=O)N1CCCc2cc(S(=O)(=O)N3CCC(C(=O)NC4CCC(C)CC4)CC3)ccc21 (stereo not given)	.	-20%	-20%	-5%	-28%[46.1 µM]
CC1Cc2ccccc2N1Cc1cc(=O)c(OCC(=O)Nc2ccccc2)co1 (stereo not given)	-3%	-6%	-6%	-10%	-25%
Nc1ncnc2c1nc(Cl)n2C1OC(CO)C(O)C1O (stereo not given)	.	-28%	?	?	.
Clc1ccccc1-c1nn2c(-c3ccncc3)nnc2s1	7.3µM*	-26%	-7%	-21%	?
COc1ccc([C@@H]2NC3=C(CCC3)[C@@]3(C#N)C(OC)(OC)N=C(N)[C@]23C#N)cc1	-6%	.	.	.	.
Nc1ccn([C@@H]2O[C@H](COS(=O)(=O)O)[C@@H](O)[C@H]2O)c(=O)n1	.	2%	-6%	i	.
